Laboratory results from the supplement of paper PMC13380429.

System: Vero E6 infected with SARS-CoV-2
Test: inhibition of SARS-CoV-2 cytopathic effect; higher = more antiviral protection, active = above 15
Conditions: 48 h

Measured: inhibition of SARS-CoV-2 cytopathic effect

O=c1sn(-c2cccc3ccccc23)c(=O)n1Cc1ccccc1 [tideglusib]
inactive: 1 nM -1.59% | 8.33 nM -1.6% | 100 nM -1.32% | 833.33 nM 0.87% | 10000 nM -0.03%

Oc1cccc(O)c1 [resorcinol]
inactive: 1 nM -6.66% | 8.33 nM -5.24% | 100 nM -4.73% | 833.33 nM -2.6% | 10000 nM -2.66%

Cc1cc(=O)n(-c2ccccc2)[nH]1 [N-demethylantipyrine]
inactive: 1 nM 6.19% | 8.33 nM -3.23% | 100 nM -4.99% | 833.33 nM -2.77% | 10000 nM -2.87%

CCCc1ncc(C[n+]2ccccc2C)c(N)n1 [amprolium]
inactive: 1 nM 7.17% | 8.33 nM 1.36% | 100 nM 4.43% | 833.33 nM -0.09% | 10000 nM 0.03%

C[C@@]1(CO)[C@H](O)CC[C@@]2(C)[C@H]1CC[C@H]1C[C@@H]3C[C@@]12CC[C@]3(O)CO [aphidicolin]
inactive: 1 nM -5.87% | 8.33 nM -3.68% | 100 nM -2.81% | 833.33 nM -0.76% | 10000 nM -2.66%

CCCOC(C(=O)OC1CCN(C)CC1)(c1ccccc1)c1ccccc1 [propiverine]
inactive: 1 nM 0.57% | 8.33 nM 1.63% | 100 nM 0.85% | 833.33 nM -0.19% | 10000 nM 1.89%

C#Cc1cnc2nc(O)n(C(CC)CC)c2n1 [tirasemtiv]
inactive: 1 nM 1.57% | 8.33 nM -0.65% | 100 nM 1.78% | 833.33 nM 2.57% | 10000 nM -1.21%
